Measured values reported in PubChem BioAssay (NCI).
Compounds without any hit were thinned out: in the full panel of roughly 83,000, 20% have a hit.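 Step 1: grow cells in 96-well plates. Step 2: add test compound at a single concentration. Step 3: incubate 48 h. Step 4: record percent growth.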 Unmarked numbers belong to inactive results. Active and inactive are the calls of the source. The calls were made as follows: active = growth percent below 10; inactive = the rest.

tested on: NCI-H322M lung; test: NCI-60 one-dose screen, 48 h (100 = growth as untreated, 0 = no growth, -100 = all killed); details: 10 µM unless noted

Compared with `CO[C@H]1CC(c2ccc[nH]2)=N[C@]12O[C@@H](C)C[C@@H]1CCCCCCCc3ccc([nH]3)[C@H]12`, `CNC1=C([N+](=O)[O-])C(c2ccc(OC)cc2)C(C#N)=C(c2ccc[nH]2)O1` (configuration not stated) is higher in growth: 37.8% for the first, 101% for the second.

Compared with `O=c1c(/C=C/c2c(O)ccc3ccccc23)nnc2sc(-c3cccc([N+](=O)[O-])c3)nn12`, `O=[N+]([O-])c1ccc(Oc2cccc3c(Oc4ccc([N+](=O)[O-])cc4[N+](=O)[O-])cccc23)c([N+](=O)[O-])c1` is higher in growth: 41.1% for the first, 92.4% for the second.

First: CCOC(=O)CC1C(CNC(=O)NC)OC(n2cnc3c(NC(=O)Nc4ccccc4)ncnc32)C1O[Si](C)(C)C(C)(C)C (configuration not stated)
Second: Cc1cc(C(=O)Nc2cc(Nc3ncccc3-c3ncnc4nc[nH]c34)ccc2F)cc(C(C)(C)C#N)c1
The growth of the first is higher: 90.5% for the first, 56.6% for the second.

First: COc1ccc(Cn2cc3c(c2)-c2oncc2CC3)cc1
Second: Cn1cc(-c2csc(-c3cn(C)c4ccc(F)cc34)n2)c2cnccc21
The growth of the first is higher: 89.6% for the first, 21.9% for the second.

`CCCCCN(CCCCC)CC(O)c1c(Cl)ccc2ccccc12` (configuration not stated) showed a growth of 71.2%.

With `COc1ccc2c(O)cc3c(c2c1)[C@H](CCl)CN3C(=O)c1cc2cc(NC(=O)CCN3CCOCC3)ccc2[se]1` the growth was -87.8% (active).
For `CC1(C)CCC[C@]23C(=O)O[C@](O)(C(=O)C4=C[C@@](C)(/C=C/CCCc5ccc6ccc7cccc8ccc5c6c78)CC[C@@]42O)[C@@H]13`, the growth was -98.6% (active).
For `COc1ccc(-c2ccc(-c3ccc(C(=N)N)nc3)s2)cc1`, the growth was -19.8% (active).
